{"source": "PubChem BioAssay (EPA / NIEHS)", "note": "Calls of active or inactive are those of the source. How the source made its calls: active means hit-call score of the fitted dose curve at least 0.9, where 1 is the maximum; inactive means score below 0.9.", "data": [{"test": "APR_HepG2_CellLoss_1hr: Apredica 1-hour HepG2 Assay for Cell Loss (AID 2282668);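 further: curves fitted both ways against DMSO so gain or loss of cells counts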", "settings": "high-content imaging", "experimental": "APR_HepG2_1hr is a cell-based, multiplexed-readout assay that uses HepG2, a human liver cell line, with measurements taken at 1 hour after chemical dosing in a 384-well plate.APR_HepG2_CellLoss_1hr is one of 10 assay component(s) measured or calculated from the APR_HepG2_1hr assay. It is designed to make measurements of cell number, a form of viability reporter, as detected with fluorescence intensity signals by HCS Fluorescent Imaging technology.Data from the assay component APR_HepG2_CellLoss_1hr was analyzed into 1 assay endpoint. This assay endpoint, APR_HepG2_CellLoss_1hr, was analyzed with bidirectional fitting relative to DMSO as the negative control and baseline of activity. Using a type of viability reporter, measures of all nuclear dna for gain or loss-of-signal activity can be used to understand the viability at the cellular-level. Furthermore, this assay endpoint can be referred to as a secondary readout, because this assay has produced multiple assay endpoints where this one serves a viability function. To generalize the intended target to other relatable targets, this assay endpoint is annotated to the cell cycle intended target family, where the subfamily is proliferation.\nCells were treated with dimethyl sulfoxide (DMSO) as a solvent control at a final concentration of 0.5% v/v or with compounds in DMSO with a resulting final DMSO concentration of 0.5% v/v. Compound treatment was done at concentrations of 0.39, 0.78, 1.56, 3.12, 6.24, 12.5, 25, 50, 100, and 200 uM in duplicate on each plate. Cells were treated with compounds for 1, 24, or 72 hr. Carbonyl […] m-chloro-phenylhydrazone (CCCP) and taxol were used as positive controls for mitochondrial function and cytoskeletal stability, respectively; DMSO served as the negative control for this experiment. Cells were fixed by the direct addition of 50 uL formaldehyde in Hank's Balanced Salt Solution (HBSS) to a final concentration of 3.7%. After incubation in the fixation medium for 30 min at room temperature (293-298 K), cells were rinsed twice with HBSS and treated with cell permeabilization buffer (16 uL of 0.5% Triton X-100) for 10 min at room temperature (293-298 K) before labeling. For mitochondrial membrane potential and mitochondrial measurements, pre-fixed cells were incubated with 50 uL of MitoTracker Red CMXRos (Invitrogen) at a concentration of 250 nM for 30 min before fixation. In the remaining cases, post-fixed cells were labeled by incubation with a multiplexed mixture of primary antibodies in HBSS for 60 min at room temperature (293-298 K) to detect immunoreactivity of c-Jun (1:500), phospho-histone H3 (1:100), phospho-histone H2A.x (1:200), p53 (1:400), alpha-tubulin (1:200) and Hoechst 33342 (2 ug/mL). Cells were labeled for multiplexed imaging on two separate plates: a) Hoechst 33342, MitoTracker Red, phospho-histone H3, and alpha-tubulin, and b) Hoechst 33342, phospho-histone H2A.x, and c-Jun. A final rinse with HBSS (50 uL) was performed before analysis. The primary and secondary antibodies for the proteins were phospho-histone H3 (rabbit anti-phospho-histone H3 and FITC-donkey anti-rabbit IgG), phospho-histone H2A.x (mouse anti-phospho-histone H2A.x and FITC-donkey anti-mouse IgG), c-Jun (rabbit anti-phospho-c-Jun and Cy3-donkey anti-rabbit IgG), p53 (sheep anti-p53 and Cy5-donkey anti-sheep IgG), alpha-tubulin (mouse anti-alpha-tubulin and Cy5-donkey anti-mouse IgG). These antibodies are available as the CellCiphr HepG2 assay kit (Millipore).Digital images of each well were captured using a Cellomics ArrayScan VTI (Thermo Scientific Cellomics) (0.8 NA objective, 0.63x optical coupler, and XF-93 filter set) at 20x magnification. The images were acquired using the autofocus feature of the ArrayScan instrument, which entails the following steps. First, the camera focuses on channel 1 (Hoechst 33342), where nuclei are identified. Second, a Z offset of 1 um is used for capturing mitochondria (MitoTracker Red). […]", "values": [{"molecule": "CNC(=O)ON=C(C)SC", "outcome": "inactive"}, {"molecule": "CCCSP(=O)(OCC)Oc1ccc(Br)cc1Cl", "note": "(stereo not given)", "outcome": "inactive"}, {"molecule": "CNC(=O)ON=C(SC)C(=O)N(C)C", "outcome": "inactive"}, {"molecule": "Cc1cc(C2CC2)nc(Nc2ccccc2)n1", "outcome": "inactive"}, {"molecule": "Cc1nn(-c2cc(NS(C)(=O)=O)c(Cl)cc2Cl)c(=O)n1C(F)F", "outcome": "inactive"}, {"molecule": "CCc1cccc(CC)c1N(COC)C(=O)CCl", "outcome": "inactive"}, {"molecule": "COP(=O)(OC)OC(Br)C(Cl)(Cl)Br", "note": "(stereo not given)", "outcome": "inactive"}, {"molecule": "COc1cc(OC)nc(Sc2cccc(Cl)c2C(=O)O)n1", "outcome": "inactive"}, {"molecule": "Nc1c(Cl)cc([N+](=O)[O-])cc1Cl", "outcome": "inactive"}, {"molecule": "CC[C@H](C)[C@H]1O[C@]2(C=C[C@@H]1C)C[C@@H]1C[C@@H](C/C=C(\\C)[C@@H](O[C@H]3C[C@H](OC)[C@@H](O[C@H]4C[C@H](OC)[C@@H](NC)[C@H](C)O4)[C@H](C)O3)[C@@H](C)/C=C/C=C3\\CO[C@@H]4[C@H](O)C(C)=C[C@@H](C(=O)O1)[C@]34O)O2", "AC50": "16.5 µM (active)"}, {"molecule": "CCOP(=S)(OCC)Oc1cc(C)nc(C(C)C)n1", "outcome": "inactive"}, {"molecule": "COP(=O)(OC)C(O)C(Cl)(Cl)Cl", "note": "(stereo not given)", "outcome": "inactive"}, {"molecule": "CSC1=N[C@@](C)(c2ccccc2)C(=O)N1Nc1ccccc1", "outcome": "inactive"}, {"molecule": "O=[N+]([O-])c1cc(C(F)(F)F)c(Cl)c([N+](=O)[O-])c1Nc1ncc(C(F)(F)F)cc1Cl", "AC50": "94.8 µM (active)"}, {"molecule": "CCc1cnc(C2=NC(C)(C(C)C)C(=O)N2)c(C(=O)O)c1", "note": "(stereo not given)", "outcome": "inactive"}, {"molecule": "CC(C)=CC1C(C(=O)OCN2C(=O)C3=C(CCCC3)C2=O)C1(C)C", "note": "(stereo not given)", "outcome": "inactive"}, {"molecule": "CCOC(=O)CC(SP(=O)(OC)OC)C(=O)OCC", "note": "(stereo not given)", "outcome": "inactive"}, {"molecule": "N#CSCSC#N", "outcome": "inactive"}, {"molecule": "CCOP(=O)(OCC)Oc1cc(C)nc(C(C)C)n1", "outcome": "inactive"}, {"molecule": "CC1=NNC(=O)N(/N=C/c2cccnc2)C1", "outcome": "inactive"}, {"molecule": "CN(C)[C@@H]1C(=O)C(C(N)=O)=C(O)[C@@]2(O)C(=O)C3=C(O)c4c(O)cccc4[C@@](C)(O)[C@H]3[C@H](O)[C@@H]12", "outcome": "inactive"}, {"molecule": "CCCOc1nn(C(=O)NS(=O)(=O)c2ccccc2C(=O)OC)c(=O)n1C", "outcome": "inactive"}, {"molecule": "CC1(C(=O)Nc2ccc(O)c(Cl)c2Cl)CCCCC1", "outcome": "inactive"}, {"molecule": "CC(=NC#N)N(C)Cc1ccc(Cl)nc1", "outcome": "inactive"}, {"molecule": "CCCCOC(=O)[C@@H](C)Oc1ccc(Oc2ccc(C#N)cc2F)cc1", "outcome": "inactive"}, {"molecule": "C=C(C)[C@H]1Cc2c(ccc3c2O[C@@H]2COc4cc(OC)c(OC)cc4[C@@H]2C3=O)O1", "outcome": "inactive"}, {"molecule": "CNc1cnn(-c2cccc(C(F)(F)F)c2)c(=O)c1Cl", "outcome": "inactive"}, {"molecule": "CC(Oc1cccc(Cl)c1)C(=O)O", "note": "(stereo not given)", "outcome": "inactive"}, {"molecule": "COP(=O)(NC(C)=O)SC", "note": "(stereo not given)", "outcome": "inactive"}, {"molecule": "CCC(=NOC/C=C/Cl)C1=C(O)CC(C2CCOCC2)CC1=O", "note": "(stereo not given)", "outcome": "inactive"}, {"molecule": "CC(C1CC1)C(O)(Cn1cncn1)c1ccc(Cl)cc1", "note": "(stereo not given)", "outcome": "inactive"}, {"molecule": "C#CC(C)(C)NC(=O)c1cc(Cl)cc(Cl)c1", "outcome": "inactive"}, {"molecule": "CN(C)C(=O)Nc1cccc(C(F)(F)F)c1", "outcome": "inactive"}, {"molecule": "COc1ccc(C(=CC(=O)N2CCOCC2)c2ccc(Cl)cc2)cc1OC", "outcome": "inactive"}, {"molecule": "COP(=O)(OC)SCn1c(=O)oc2cc(Cl)cnc21", "outcome": "inactive"}, {"molecule": "CSc1nc(NC(C)C)nc(NC(C)C)n1", "outcome": "inactive"}, {"molecule": "CCOP(=O)(NC(C)C)Oc1ccc(SC)c(C)c1", "note": "(stereo not given)", "outcome": "inactive"}, {"molecule": "CSc1nnc(C(C)(C)C)c(=O)n1N", "outcome": "inactive"}, {"molecule": "CCNc1nc(Cl)nc(NC(C)(C)C#N)n1", "outcome": "inactive"}, {"molecule": "CCC(CC)Nc1c([N+](=O)[O-])cc(C)c(C)c1[N+](=O)[O-]", "outcome": "inactive"}]}]}
